Screens (PubChem)
The list is not random: actives were taken first. Their share in the collection is about 12%.
HP1b binding inh = inhibitors of HP1-beta chromodomain binding to methylated histone tails; P83916; AID 540317; hit rate 0.56% among 390,000; AlphaScreen HP1-beta / biotin-H3K9me3 peptide binding; Potency, µM (series often up to 114 µM), for the others: at the top dose activity change, negative = inhibition, actives largely listed as inhibitors; also: potency is read from the fitted curve at half-maximal effect; nearly all actives have a fitted effect of over 70% in size
Target sequence (P83916 whole entry, looked up): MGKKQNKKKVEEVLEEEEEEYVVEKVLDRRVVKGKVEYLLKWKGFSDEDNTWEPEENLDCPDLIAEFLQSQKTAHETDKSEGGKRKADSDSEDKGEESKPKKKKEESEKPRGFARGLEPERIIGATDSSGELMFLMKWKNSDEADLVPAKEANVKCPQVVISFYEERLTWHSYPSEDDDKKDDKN
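HP1-beta protein (50 nM final) preincubated 30 min at room temperature with biotinylated H3(1-18)K9me3 peptide (50 nM) in PBS pH 7.4, 0.01% Tween-20, then compound added for 30 min. AlphaScreen streptavidin donor/nickel chelate acceptor beads (10 ug/mL final), 30 min dark, luminescence read.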
JMJD2A Tudor inh = JMJD2A Tudor domain (human) inhibition; O75164; AlphaScreen JMJD2A-Tudor / H3K4me3 peptide binding; Potency, µM (series often up to 114 µM), for the others: at the highest dose activity change, negative = inhibition, usual class: inhibitors; hit rate 4.4% among 390,000; AID 504339; also: potency is read from the fitted curve at half-maximal effect; % is scaled to controls: 0 for no effect and ±100 for the full control effect; nearly all actives have a fitted effect of over 50% in size
PLK1 PBD block = blocks phosphopeptide binding to human PLK1 polo-box domain. P53350. Plk1 PBD binding of FITC phosphopeptide, fluorescence polarization. Potency, µM, for inactives: max response, negative = inhibition, hits mostly inhibitors. hit rate 2.8% among 360,000. AID 720504; also: potency is read from the fitted curve at half-maximal effect; series mostly up to about 57 µM; % is scaled to controls: 0 for no effect and ±100 for the full control effect; nearly all actives have a fitted effect of over 65% in size
G9a block = blocks human histone lysine methyltransferase G9a | hit rate 8.8% among 350,000 | Potency, µM (highest dose often 102 µM), for the others: at the highest dose activity, negative = inhibition, actives largely listed as inhibitors | G9a H3K9 monomethylation, AlphaScreen, 2 h | Q96KQ7; also: potency is read from the fitted curve at half-maximal effect; % is scaled to controls: 0 for no effect and ±100 for the full control effect; nearly all actives have a fitted effect of over 75% in size
Target sequence (Q96KQ7 913-1193 limits assumed): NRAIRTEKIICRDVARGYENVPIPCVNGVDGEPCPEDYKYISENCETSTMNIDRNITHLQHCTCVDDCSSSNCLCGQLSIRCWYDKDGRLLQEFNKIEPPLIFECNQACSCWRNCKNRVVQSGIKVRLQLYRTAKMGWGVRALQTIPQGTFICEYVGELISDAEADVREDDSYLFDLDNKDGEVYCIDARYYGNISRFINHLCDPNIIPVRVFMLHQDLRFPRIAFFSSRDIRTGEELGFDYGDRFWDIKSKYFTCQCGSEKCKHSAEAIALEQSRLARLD
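G9a (20 nM) preincubated 15 min RT with compounds, then 500 nM biotinylated H3K9 peptide and 20 uM SAM added; 2 h RT reaction. Monomethyl-H3K9 product detected by AlphaScreen with anti-H3K9me1 antibody, streptavidin donor and anti-rabbit IgG acceptor beads.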
BAZ2B inh = inhibitors of human BAZ2B bromodomain. AlphaScreen BAZ2B-H3K14Ac peptide displacement. Potency, µM (highest dose often 114 µM), inactives show at the highest dose activity change, negative = inhibition, most hits filed as inhibitors. Q9UIF8. AID 504333. hit rate 4.4% among 360,000; also: potency is read from the fitted curve at half-maximal effect; % is scaled to controls: 0 for no effect and ±100 for the full control effect; nearly all actives have a fitted effect of over 60% in size
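Compounds, titrated to a top concentration of 110 uM, were incubated 30 min at room temperature with preformed BAZ2B/acetyl-K14 H3 peptide complex (50 nM each). Proximity signal was measured by AlphaScreen after 20 min with beads.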
PI5P4K alpha inh = blocks human PI5P4K alpha kinase activity. PI5P4Kalpha enzyme, ADP-Glo luminescence, 60 min; stronger effect = lower value. max response, %. AID 652105. hit rate 1.2% among 330,000. P48426; active = max response of -50% or lower; inconclusive = between -30% and -50%; inactive = -30% or higher; also: value at the top dose of about 77 µM; % is scaled to controls: 0 for no effect and ±100 for the full control effect
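Enzyme plus substrate dispensed, test compounds pinned in, then ATP (5 microM final) added. After 60 min at RT, ADP-Glo reagent 1 for 45 min and reagent 2 for 30 min preceded luminescence imaging.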
* marks the source's active call; other numbers are inactive results; u = inconclusive; x = no result given; ! = not confirmed by another sample; [ ] = another dose, or the depositor's remark. Unless noted, calls follow the shape of the dose curve; as a rule, active = well fitted curve in the direction sought with a large enough effect; inconclusive = small, poorly fitted or top-dose-only effect, or another doubt; inactive = no such curve, though single readings can be large; an effect the other way counts as inactive or inconclusive.

SMILES	HP1b binding inh	JMJD2A Tudor inh	PLK1 PBD block	G9a block	BAZ2B inh	PI5P4K alpha inh
Cc1ccc(NCc2ccccc2O)c(C)c1	-8%	u	-1%	45µM*	32µM*	5
CC(C)n1ncc2c(C(=O)NCCc3ccc(F)cc3)cc(C3CC3)nc21	47%	10%	-1%	u	13%	9
CCOC(=O)C1CCN(C(=O)CCc2nc3sc4c(c3c(=O)[nH]2)CCCC4)CC1	15%	u	0%	50µM*	u	u
Cc1ccc(NC(=O)CN(C)C(=O)c2cccc(Br)c2)cc1	9%	u	30µM*	15%	-2%	-1
C=CCN1C(=O)C2(OCCCO2)c2cc(C)ccc21	15%	-8%	-4%	16%	5%	-2
Cc1ccc(NCc2nnc(SCC(=O)O)n2Cc2ccccc2)cc1Cl	31%	-15%	-11%	-31%	-31%	-4
CCCOc1ccc(C(=O)NC(=S)Nc2nc(C)c(C(=O)N(C)C)s2)cc1	2%	-34%	-7%	11µM*	-34%	x
CCCCN1/C(=C/c2cccc[n+]2C)Sc2cc(NC(C)=O)ccc21	15%	28µM*	-1%	45µM*	-29%	-10
Cc1ccc(CN2CCN(/N=C/c3cc(Br)cc(Br)c3O)CC2)cc1	u	u	17µM*	-12%[59 µM]	-33%	-7
CCCc1nnc(N2C(=O)c3oc4ccc(F)cc4c(=O)c3C2c2ccc(C(=O)OC)cc2)s1 (stereo not drawn)	22%	-7%	x	u	3%	x
Cn1c2c(c(=O)[nH]c1=O)C(c1ccc(O)cc1)C1=C(N2)c2ccccc2C1=O (stereo not drawn)	35µM*	50µM*	u	35µM*	2%	-11
CSc1n[nH]c(/N=C/c2oc(O)c3ccccc23)n1	53%	-17%	-14%	20µM*	u	0
CCc1cccc(C)c1Nc1c(-c2cccc(O)c2)nc2cnccn12	65%	10%	x	26%[59 µM]	5%	x
Cc1cc(NC(=O)CN2CC3CC(C2)c2cccc(=O)n2C3)nc2c1c(=O)oc1ccccc12 (stereo not drawn)	x	x	x	35µM*	u	x
NC(=O)CN1CCN(c2ccccc2F)CC1	28%	-5%	-1%	-12%[12.7 µM]	-6%	-4
CCOC(=O)c1cccc(NC(=O)CC2C(=O)N(c3ccc(C)cc3)C(=O)N2Cc2cccc(OC)c2)c1 (stereo not drawn)	19%	-15%	x	u	-11%	x
O=C(CSc1nnc(CNC(=O)c2cccc(F)c2)n1-c1ccccc1)Nc1ccccc1F	23%	-13%	x	-24%[59 µM]	-18%	x
CCOC(=O)c1ccc(COC(=O)c2ccc3c(c2)-c2ccccc2C3=O)cc1	24%	-17%	-6%	0%[59 µM]	7%	0
Cc1cccc(N2C(=O)CS(=O)(=O)C23C(=O)N(C)c2ccccc23)c1 (stereo not drawn)	30%	-10%	x	-24%[59 µM]	8%[57.1 µM]	x
Cc1nnc(C)n1/N=C/c1cc2ccccc2nc1Cl	20%	0%	1%	4%	-19%	-5
O=C(N/N=C/c1ccccc1)c1cc[n+]([O-])cc1	-7%	-13%	-4%	4%	0%	3
COc1ccc2c(c1)c1c(c(=O)n(-c3ccc(F)c(Cl)c3)c(=O)n1Cc1ccccc1C)n2C	30%	-1%	x	-5%[59 µM]	-13%	x
O=C(Cc1cccc2ccccc12)NC(NC(=S)Nc1ccccc1Cl)C(Cl)(Cl)Cl (stereo not drawn)	u	-20%	24µM*	-24%	2%	-14
c1ccc2nc3c(cc2c1)CCCCCC3	35%	6%	-8%	4%[59 µM]	0%	0
COc1ccccc1C1c2c(ncn(-c3ccccc3)c2=N)Oc2ccc3ccccc3c21 (stereo not drawn)	x	56µM*	x	x	x	x
SMILES	HP1b binding inh	JMJD2A Tudor inh	PLK1 PBD block	G9a block	BAZ2B inh	PI5P4K alpha inh
COc1ccc(NC(=O)CCc2nnc3n(C)c(=O)c4sccc4n23)cc1Cl	19%	-16%	x	-24%[59 µM]	0%	x
COc1ccc(NC(=O)COc2ccc(S(=O)(=O)NC3CCCCC3)cc2)cc1OC	20%	-7%	x	1%[59 µM]	-13%	x
O=S(=O)(c1cccc(NC(=S)NCc2ccco2)c1)N1CCOCC1	16%	-15%	-1%	u	-10%	-13
COc1cc(OC)cc(C(=O)Nc2cccc3cccnc23)c1	51%	26%	-2%	x	-5%	-4
Cc1ccc(OCc2ccc(-c3nc(C#N)c(NCc4cccnc4)o3)o2)cc1	u	20µM*	x	11µM*	18µM*	x
CCn1c(SCC(=O)c2cccs2)nnc1-c1ccco1	33%	-16%	-18%	50µM*	-5%	-7
O=C(NCCc1cccs1)c1ccc(Cn2c(SCc3ccc(F)cc3)nc3cccnc32)cc1	14%	-18%	x	-5%[59 µM]	-1%	x
Cc1ccc(S(=O)(=O)c2ccccc2)cc1S	x	x	x	3.5µM*	4%	x
Cc1cc(Br)ccc1NC(=O)c1cc2c(=O)n(C)c3cc(Cl)ccc3c2s1	34%	-7%	x	6%[59 µM]	x	x
C/C(CCN1CCc2nc(-c3ccccc3)c(-c3ccccc3)cc2C1)=N\OC[C@@H](C)[C@H](OCc1ccccc1)C(C)C	13%	-27%	-9%	45µM*	-22%	0
O=[N+]([O-])c1cc(/C=N/n2c(-c3ccncc3)n[nH]c2=S)ccc1Cl	6%	u	-22%	x	u	u
COc1ccc(-c2c3c(=O)n(C)c(=O)n(C)c3cn2-c2cccc(N)c2)cc1	u	u	x	11µM*	u	x
CN1Cc2c(N3CCOCC3)nc3sc(C#N)c(N)c3c2CC1(C)C	25%	-19%	-19%	x	-8%	2
Cc1ccc(CNC(=O)CCC2CCCN(C(=O)c3ccc4c(c3)OCO4)C2)o1 (stereo not drawn)	11%[57 µM]	-7%	-14%	50µM*	-15%	-3
COC(=O)c1ccccc1Nc1cc(C)nc2nc(C)nn12	6%	u	21µM*	-17%	-2%	-6
CCN(/N=C/C=C/c1ccccc1)c1cc(=O)n(C)c(=O)[nH]1	15%	-22%	-9%	-11%	u	2
Cc1ccc(-c2csc(N3CCN(c4cc5c(cc4Cl)nc(C)n5CCN4CCCCC4)CC3)n2)cc1	-24%	40µM*	u	45µM*	-38%[57.1 µM]	u
CCSc1ncc(/C=N/Nc2ccc(F)cc2)n1C	-12%	u	-15%	25µM*	u	-5
